Hits are enriched below; roughly 12% of the tested compounds scored in any of these assays.
SARS PLpro yeast: inhibitors of SARS-CoV papain-like protease in yeast; S. cerevisiae expressing SARS-CoV PLpro, growth rescue; Potency, µM (series often up to 32.9 µM), most hits filed as activators; 0.19% of 330,000 active; note: nearly all actives have a fitted effect of over 55% in size
NS1 inh: blocks influenza NS1 protein function | Potency, µM (series often up to 46.1 µM) | 0.4% of 270,000 active | AID 2326; note: actives are rising curves; nearly all actives have a fitted effect of over 50% in size
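S. cerevisiae expressing influenza A NS1, grown in glucose, washed, then diluted 1:100 into pH 6.0 -URA galactose medium with 23 nl compound. Growth recovery read as OD600; NS1-free strain serves as control.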
Shiga inhibitor: Shiga toxin inhibition | Vero cells, Shiga toxin protein synthesis inhibition reporter | inhibition, % at 38.7 µM | 9.2% of 290,000 active | AID 2315; in the data active = inhibition mostly above about 28%, no sharp cut-off; inactive = mostly below about 43%
Cycloheximide cs: counter-screen for Shiga toxin inhibitors: cycloheximide protein synthesis inhibition. max response, %. 12% of 300,000 active. AID 2314. cell reporter, cycloheximide protein synthesis inhibition counterscreen; in the data active = max response mostly above about 13%, no sharp cut-off; inactive = mostly below about 14%; note: read at 38.3 µM for the half of the compounds with a filed dose
Large screens that a line does not name were inactive. Unless noted, calls come from the whole dose curve.

O=C(NCCCCNC(=O)c1ccc(F)cc1)c1ccc(F)cc1	none
O=C(Cn1cnc2ccccc2c1=O)c1cccs1	none
COC(=O)Cn1ncc2c3ccccc3n(Cc3ccccc3)c2c1=O	none
CCOC(=O)N1CCN(Cc2nc(N)nc(Nc3ccc(OCC)cc3)n2)CC1	none
COc1ccc(/C=C2\SC(=Nc3ccccc3OC)NC2=O)cc1	Cycloheximide cs 20
O=[N+]([O-])c1ccccc1S(=O)(=O)N1CCCc2ccccc21	Cycloheximide cs 30 (no result: Shiga inhibitor)
Cc1ccc(C(=O)/C=C/c2ccc(-c3ccccc3[N+](=O)[O-])o2)cc1	none
CCN(CC)S(=O)(=O)c1cccc(C(=O)N2CCCc3ccccc32)c1	Shiga inhibitor 38, Cycloheximide cs 21
COC(=O)c1ccc(Sc2ccc(C)cc2)c(N)c1	Shiga inhibitor 57, Cycloheximide cs 57
CN(C)c1nnc(-c2ccc(Cl)cc2)o1	Shiga inhibitor 49, Cycloheximide cs 39 (no result: NS1 inh)
O=C(Nc1ccc(F)c(Cl)c1)Nn1cnnc1	none
Cc1ccc(S(=O)(=O)N2CCOC2CNC(=O)C(=O)NCc2ccccn2)cc1 (stereo not drawn)	none
O=C(c1cc(-c2ccc(O)cc2)on1)N1CCN(c2ccc(F)cc2)CC1	none
Cc1cccnc1NC(=O)CSc1ccc2c(c1)OCCO2	none (no result: NS1 inh, Shiga inhibitor, Cycloheximide cs)
CCOc1ccc(C(=O)N2CCC3(CC2)NCCc2[nH]cnc23)cc1OCC	none
Cc1ccc2c(c1)CC(C)N2S(=O)(=O)c1nnc(NC(=O)CC(C)C)s1 (stereo not drawn)	none
CCCCn1c(N)c(N(CC(C)C)C(=O)CC2CCCCC2)c(=O)[nH]c1=O	none (no result: NS1 inh, Shiga inhibitor, Cycloheximide cs)
Cc1nc(SCC(=O)NC2(C#N)CCCC2)n(CC(C)C)c1C	none (no result: NS1 inh, Shiga inhibitor, Cycloheximide cs)
Cc1cccc(CN2CCN(C(=O)CN(C)C(C)C(=O)Nc3ccc(C(N)=O)cc3)CC2)c1 (stereo not drawn)	none (no result: NS1 inh, Shiga inhibitor, Cycloheximide cs)
Cc1c([N+](=O)[O-])cc(C(=O)Nc2ccc3ncccc3c2)cc1[N+](=O)[O-]	none (no result: Shiga inhibitor)
O=C1CCCC2=C1C1O[C@](CCCCN3C(=O)c4ccccc4C3=O)(Cc3ccccc31)O2	none
CCOC(=O)Cn1cnc(-c2ccc([N+](=O)[O-])cc2)c1	Shiga inhibitor 74.9, Cycloheximide cs 43.2
CCCCC(=O)NC1(C(F)(F)F)C(=O)N(CC(C)C)C2=C1C(=O)CC(C)(C)C2 (stereo not drawn)	Shiga inhibitor 43.7
O=C(N/N=C/c1cccc2ccccc12)c1cccc(F)c1	Shiga inhibitor 79, Cycloheximide cs 63
COCCCC1CCN(C(=O)c2cc(COc3ccc(C)nc3)on2)CC1	none
COc1ccc(N=C2NC(=O)/C(=C/c3ccco3)S2)cc1	Cycloheximide cs 36
Cc1nn(C(C)C(=O)NCCCc2ccccc2)c(=O)c2nn(-c3ccccc3)c(C)c12 (stereo not drawn)	none
O=C(O)Cn1cc(C(=O)c2ccco2)c2ccccc21	none
CCOC(=O)C1(Cc2cccc(OC)c2)CCCN(C(=O)c2cc(C)oc2C)C1 (stereo not drawn)	Shiga inhibitor 76, Cycloheximide cs 39
O=C(NCC(c1ccco1)N1CCN(c2ccc(F)cc2)CC1)C(=O)NC1CCCCC1 (stereo not drawn)	none (no result: NS1 inh, Shiga inhibitor, Cycloheximide cs)
Cc1cccc(N=Nc2cn[nH]c2-c2ccco2)c1	Shiga inhibitor 100, Cycloheximide cs 54 (no result: NS1 inh)
COc1nc(-c2ccccc2)ccc1-c1noc(C)n1	Shiga inhibitor 72, Cycloheximide cs 62 (no result: SARS PLpro yeast)
COc1ccc(NC(=O)CN(C)C(=O)c2ccc(NS(=O)(=O)c3cccc([N+](=O)[O-])c3)cc2)cc1	none (no result: NS1 inh, Shiga inhibitor, Cycloheximide cs)
O=C(CSc1nc2ccccc2s1)N/N=C/c1ccc(C(=O)O)cc1	none (no result: NS1 inh)
COc1cc(/C=C2\C(=O)NN(c3ccccc3)C2=O)ccc1OCC(N)=O	none (no result: NS1 inh)
O=C(c1cc(-c2ccc(Cl)cc2)on1)N1CCc2ccccc2C1	none
CN(C)CCCNC(=O)c1ccc(/C=N/O)nc1	Cycloheximide cs 35.6
CCOC(=O)c1ccc(NC(=O)c2cc(F)c(F)cc2Cl)cc1	Cycloheximide cs 18
CN(CC(=O)Nc1ccccc1)CC(=O)Nc1ccc(F)cc1	none
Clc1ccc(CSc2ccc(-c3ccco3)nn2)cc1	Shiga inhibitor 126, Cycloheximide cs 23 (no result: NS1 inh)
Cc1nc2cc(NCc3ccc(Cl)cc3)ccc2n1C	Shiga inhibitor 71, Cycloheximide cs 30
COc1ccc(CNC(=O)N2CCc3ccccc3C2)cc1	Shiga inhibitor 58.3, Cycloheximide cs 15.8
C=CCNC(=S)NNC(=O)COc1ccc2cc(Br)ccc2c1	Shiga inhibitor 100.6, Cycloheximide cs 43.6
Cc1occc1C(=O)Nc1ccc(OCc2ccccc2)cc1	none
O=C(C1=C[C@H](C2CCCCC2)C[C@H](OCCCCO)O1)N1CCN(Cc2ccc3c(c2)OCO3)CC1	none
Cc1cccc2c1-c1sc(C(=O)N3CCCCC3)cc1CO2	Shiga inhibitor 41, Cycloheximide cs 30
O=C(CN1C(=O)c2ccc([N+](=O)[O-])cc2C1=O)NCc1ccc(C(=O)O)cc1	none (no result: Shiga inhibitor)
